Compound activity (PubChem BioAssay)
Gli-Sufu antag – Gli-Sufu pathway antagonism; inhibition, % at 5 µM; AID 588413; Sufu-KO-LIGHT fibroblasts, Gli luciferase reporter luminescence; hit rate 0.74% among 340,000;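 active = inhibition above about 55%, limit read from the data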;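 note: 0% = DMSO-treated cells and 100% = wells with medium but no cells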
Beta apoptosis – blocks beta cell apoptosis; INS-1E cytokine-induced death, ATP luminescence, 48 h; percent of positive-control rescue, neutral wells zero; protection from apoptosis, % (test concentration not listed); hit rate 0.8% among 300,000; AID 435005;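 active = Every replicate reaches about 75%, or at least half do and their mean reaches it too, limit read from the data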;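 note: 0% = cytokine-treated negative control wells and 100% = positive control rescue; higher means more ATP so stronger rescue from cytokine killing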
Jurkat NFkB inh – inhibitors of the PMA/ionomycin-induced NF-kB reporter in Jurkat cells | PMA/ionomycin-induced NF-kB luciferase reporter, luminescence | inhibition, % at 4 µM | hit rate 0.53% among 330,000 | AID 435003; in the data active = inhibition above about 50%
697 NFkB inh – inhibitors of the PMA/ionomycin-induced NF-kB reporter in 697 B cells; inhibition, % at 4 µM; hit rate 0.33% among 330,000; 697 B-cell NF-kB luciferase reporter, 16 h; in the data active = inhibition above about 35%
697 NFkB conf – lowers PMA/ionomycin-induced NF-kB signal in 697 B cells | hit rate 35% among 2,000 | 697 B-cell NF-kB luciferase, 16 h | shares compounds with 697 NFkB inh | AID 449746 | inhibition, % at 4 µM; in the data active = inhibition mostly above about 28%, no sharp cut-off; inactive = mostly below about 22%
Starred values were filed as active, the others as inactive; i = inactive; / = no result shown. Sampled rows, rich in hits. Any-hit rate of the full collection: about 1.8%.

SMILES | Gli-Sufu antag | Beta apoptosis | Jurkat NFkB inh | 697 NFkB inh | 697 NFkB conf
COc1ccc2nc(NC(=O)c3cccs3)sc2c1 | -95 | 18 | -124 | -352 | -341
O=C(Nc1ccc2c(c1)OCO2)c1noc2c1CCCCC2 | -91 | -4 | -145 | -153 | /
COc1ccc(NC(=O)CO/N=C(\C)c2cccs2)cc1 | -2 | -2 | 6 | 4 | /
COc1ccc(-c2nn(C)c3sc(C(=O)N4CCOCC4)cc23)cc1OC | 2 | 3 | 16 | 37* | 4
COc1ccc(-c2cc(-c3ccc(OC)c(OC)c3)n[nH]2)c(O)c1 | -61 | 2 | -105 | -59 | /
CCOC(=O)c1cc2c(=O)n3ccccc3nc2n(C)c1=NC(=O)c1c(-c2c(F)cccc2Cl)noc1C | 3 | -4 | -15 | 48* | 5
CCOC(=O)c1cc(-c2ccccc2C)nn1Cc1cc(CC)no1 | -43 | 3 | -9 | -8 | /
CCCOc1ccc(NC(=O)C(=O)NCCCn2ccnc2)cc1 | 4 | 10 | 11 | 56* | 53*
Cc1c(C2(O)CCCCC2)[nH]c2ccc(C(F)(F)F)cc12 | -3 | 5 | -57 | -357 | -175
O=C(CCCN1C(=O)/C(=C/c2ccccc2Cl)SC1=S)NNC(=O)c1ccncc1 | 6 | -8 | 17 | 48* | 56*
O=C(N/N=C/c1cc(Br)ccc1O)c1ccncc1 | 18 | 53 | 14 | -35 | /
O=C(O)c1ccc(NC2=C/C(=N/S(=O)(=O)c3ccccc3)c3ccccc3C2=O)cc1 | 28 | / | 4 | -15 | /
C[n+]1ccc(/C=C/c2ccccc2O)c2ccccc21 | 2 | 4 | 13 | 0 | /
Cn1ccc2cc(-c3ccc4ncnc(NCc5cccs5)c4c3)ccc21 | 14 | 61 | -11 | -59 | /
Cc1nc(C)n(C(C)CNS(=O)(=O)c2ccc(C)c(C)c2)n1 (stereo not drawn) | 15 | -3 | -10 | 12 | /
O=C(CSc1nccc(=O)[nH]1)Nc1ccc(N2CCOCC2)cc1 | -5 | 7 | 12 | -8 | /
COC(=O)[C@@]12CCCCN1[C@H](c1ccc(-c3ccc(OC)cc3)cc1)[C@H]1C(=O)N(C)C(=O)[C@H]12 | 21 | 8 | 16 | -6 | /
Cc1ccc(C(=O)CCC(=O)NC2CCCC(C)C2C)cc1 (stereo not drawn) | 3 | 2 | 8 | 21 | /
O=C(N/N=C/c1ccc(Cl)cc1Cl)c1ccc(-n2cnnn2)cc1 | 12 | -3 | 5 | 39* | 35*
CC(=O)NC1=C(NC2CCS(=O)(=O)C2)C(=O)c2ccccc2C1=O (stereo not drawn) | 1 | 53 | 18 | 17 | /
COc1cccc(CNC(=O)c2cc3oc4ccccc4c3n2C)c1OC | 1 | -5 | 10 | -378 | i
O=[N+]([O-])c1ccc(Cl)c(CN2CCN(c3ncccn3)CC2)c1 | 1 | 1 | -1 | -11 | /
c1ccc(CN2CCN(Cc3nnc(-c4ccccc4)o3)CC2)cc1 | 8 | 5 | -3 | 14 | /
C/C(=N\NC(=O)c1nnn(-c2nonc2N)c1CSc1ccccc1)c1ccco1 | -13 | 2 | 0 | -19 | /
COC(=O)c1c(-c2ccc(N(C)C)cc2)sc2ccc(OC)cc12 | 34 | 7 | -6 | 53* | 62*
SMILES | Gli-Sufu antag | Beta apoptosis | Jurkat NFkB inh | 697 NFkB inh | 697 NFkB conf
CCN(CC)c1ccc2cc(NC(=O)CCC(=O)O)c(=O)oc2c1 | 43 | / | 21 | 80* | 72*
c1ccc2nc(-c3nc4ccccc4[nH]3)ccc2c1 | 7 | 43 | -116 | -274 | -343
COc1ccc(NC(=O)CCCN2C(=O)CN(C)C2=O)c(OC)c1 | 6 | 11 | 2 | 12 | /
CC(=O)/C=C(\C)NCCNc1c(F)c(F)c(CO)c(F)c1F | 7 | 3 | 8 | 15 | /
Cc1c(-c2ccc(F)cc2)[n+](=O)c2c(n1[O-])CCCCC2 | 6 | -4 | 0 | 11 | /
COc1ccc(CNC(=O)C(=O)NCCCn2ccnc2)cc1 | 0 | 5 | 0 | 38* | 20
CCN(CC)CCNc1ccc(CO)c2sc3ccccc3c(=O)c12 | 4 | 40 | -27 | -11 | /
Cc1cccc(NC(=O)CSc2nnc(-c3cc(C)n(-c4ccccc4)c3C)o2)c1C | 23 | -5 | -12 | 71* | 25
